High-throughput results (PubChem)
KB-V1 cytotox = kills drug-selected multidrug resistant KB-V1 cells. KB-V1 MDR cells viability, CellTiter-Glo, 72 h. Potency, µM (highest dose often 46.1 µM), usual class: cytotoxic. 400,000 tested, 3.4% active. AID 1347076; note: nearly all actives have a fitted effect of over 60% in size
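Cytotoxicity toward P-gp-expressing KB-V1 cells was determined as loss of CellTiter-Glo luminescence after 72 h at 37 degrees C. Compounds were tested in quantitative HTS format across a concentration range, with curves fitted to normalized data.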
SW480 rerep = induces DNA re-replication in SW480 colon adenocarcinoma cells | SW480 DNA re-replication, Hoechst DNA content imaging, 48 h | 340,000 tested, 1.8% active | Potency, µM (titrated, usually from 46.1 µM), hits mostly activators; note: nearly all actives have a fitted effect of over 55% in size
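Treated cells incubate 48 hr (37 C, 5% CO2), are stained 40 min with Hoechst, and nuclear fluorescence is enumerated; a rise in nuclei with high DNA signal marks re-replication.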
KB-3-1 cytotox = KB-3-1 parental cell cytotoxicity; AID 1347075; KB-3-1 viability, CellTiter-Glo ATP luminescence, 72 h; Potency, µM (series often up to 46.1 µM), hits mostly cytotoxic; 400,000 tested, 1.4% active; note: nearly all actives have a fitted effect of over 60% in size
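72 h, 37 °C compound treatment of KB-3-1 parental cells; CellTiter-Glo added, 10 min, luminescence read. Data corrected against DMSO-only plates and normalized before curve fitting.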
MCF10A rerep = inducers of DNA re-replication in MCF 10A breast cells. MCF 10A DNA re-replication, Hoechst nuclear intensity, 48 h. Potency, µM (titrated, usually from 46.1 µM), most hits filed as activators. 350,000 tested, 2.9% active. AID 624296; note: nearly all actives have a fitted effect of over 50% in size
ELG1 DNA repair = blocks ELG1-dependent DNA repair in HEK293T cells; HEK293T ELG1-luciferase reporter, luminescence, 16 h; DNA damage induced by 5-fluorouridine; Potency, µM (highest dose often 46.1 µM), actives largely listed as inhibitors; 330,000 tested, 2.3% active; note: nearly all actives have a fitted effect of over 55% in size
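Quantitative HTS, concentration-response format. 2,000 cells/well co-treated with 5-fluorouridine and compound, 16 hr in 5% CO2 at 37 °C; ONE-Glo luminescence read after 30 min.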
Each line names hits and unclear results; the compound was inactive in the other large screens. A selection: hits, their analogues and other compounds. The true share with any hit is near 8.1%. Calls come from the whole dose curve; as a rule, active = well fitted curve in the direction sought with a large enough effect; inconclusive = small, poorly fitted or top-dose-only effect, or another doubt; inactive = no such curve, though single readings can be large; an effect the other way counts as inactive or inconclusive.

COc1ccc(-n2c(NC(=O)c3ccco3)c(C#N)c3nc4ccccc4nc32)cc1	KB-V1 cytotox 21µM, SW480 rerep 18µM, KB-3-1 cytotox inconclusive, MCF10A rerep 8.2µM, ELG1 DNA repair inconclusive
CCn1c(=O)cc(OCC(=O)NCc2ccccc2OC)c2ccccc21	none (no result: SW480 rerep, MCF10A rerep, ELG1 DNA repair)
COc1ccc(Br)cc1S(=O)(=O)NCc1ccccn1	MCF10A rerep inconclusive
Cc1ccc(Cl)cc1NC(=O)C1CCN(C(=O)c2cnn(-c3ccccc3)c2-n2cccc2)CC1	KB-3-1 cytotox inconclusive (no result: SW480 rerep, MCF10A rerep, ELG1 DNA repair)
COc1ccccc1CNC(=O)C/C(C)=N/NC(=O)COc1ccc(C)cc1Br	KB-3-1 cytotox 23µM
COC(=O)c1nnn(-c2nonc2N)c1CN1CCc2ccccc21	KB-V1 cytotox inconclusive, KB-3-1 cytotox 23µM, ELG1 DNA repair inconclusive
Nc1[nH]c(=O)nc2c1ncn2C1OC(CO)C(O)C1O (stereo unspecified)	none (no result: SW480 rerep, MCF10A rerep, ELG1 DNA repair)
O=C(/C=C/N1CCOCC1)c1ccc(-c2ccccc2)cc1	KB-V1 cytotox inconclusive, SW480 rerep 15µM, ELG1 DNA repair inconclusive
O=C(CCSc1nc2ccccc2s1)N/N=C/c1c(O)ccc2ccccc12	SW480 rerep 6.5µM, KB-3-1 cytotox inconclusive, MCF10A rerep 21µM
COc1cccc(-c2noc(CCC(=O)N3CCN(c4cc(C)ccc4C)CC3)n2)c1	ELG1 DNA repair inconclusive
COc1ccc(OC2(C)CCN(Cc3ccc(-c4ccccc4)o3)C2)cc1 (stereo unspecified)	none (no result: SW480 rerep, MCF10A rerep, ELG1 DNA repair)
Cc1cccc(-c2nn(-c3ccccc3)cc2CNCCO)c1	none (no result: SW480 rerep, MCF10A rerep, ELG1 DNA repair)
CC1(C(=O)NCc2ccccc2)Cc2c(-c3ccc(C(N)=O)cc3)ccnc2O1 (stereo unspecified)	KB-3-1 cytotox 8.2µM (no result: SW480 rerep, MCF10A rerep, ELG1 DNA repair)
CC1CCN(S(=O)(=O)c2cc(C(=O)NCc3ccc(F)cc3)n(C)c2)CC1	none (no result: SW480 rerep, MCF10A rerep, ELG1 DNA repair)
COc1ccc2nc3n(c(=O)c2c1)-c1ccc(Cl)cc1C(=O)NC3Cc1ccc(O)cc1 (stereo unspecified)	KB-V1 cytotox inconclusive (no result: ELG1 DNA repair)
COc1ccc(Nc2nc(NC(C)(C)C)nc(N3CCCC3)n2)c(OC)c1	KB-V1 cytotox 18µM, SW480 rerep inconclusive, MCF10A rerep inconclusive
C=CCn1c(=O)c2c3c(sc2n2c(Nc4ccccc4)nnc12)CCCC3	KB-V1 cytotox inconclusive, KB-3-1 cytotox inconclusive, ELG1 DNA repair 21µM
CCN1C(=O)[C@H]2[C@@H](c3ccc(C)cc3)N[C@]3(CCCN(Cc4ccccc4)C3=O)[C@H]2C1=O	none (no result: SW480 rerep, MCF10A rerep, ELG1 DNA repair)
COc1ccc(S(=O)(=O)N2Cc3ccccc3CC2C(=O)Nc2nccs2)cc1OC (stereo unspecified)	KB-V1 cytotox inconclusive, ELG1 DNA repair inconclusive
COc1ccc(CCNc2c(C)c(C)nc3ncnn23)cc1	SW480 rerep 8.2µM, MCF10A rerep inconclusive
O=C(NCC1CC1)[C@]1(C(F)(F)F)C[C@H](CCC2CCCCC2)CCCO1	none (no result: ELG1 DNA repair)
CC1CC(=O)Nc2ccccc2N1C(=O)COc1ccccc1C(N)=O (stereo unspecified)	KB-V1 cytotox inconclusive (no result: SW480 rerep, MCF10A rerep, ELG1 DNA repair)
CSc1ccccc1NC(=O)CN(Cc1ccccc1)S(C)(=O)=O	KB-V1 cytotox 20.6µM
CCn1c(SCC(=O)Nc2ccccc2)nc2c(c1=O)SCC2	KB-V1 cytotox inconclusive (no result: SW480 rerep, MCF10A rerep, ELG1 DNA repair)
CCOC(=O)c1ccc(-n2ccnc2)c(NC(=O)c2cccc(Br)c2)c1	none
Cc1csc2nc(O)c(C(=O)NCCCc3ccccc3)c(=O)n12	KB-V1 cytotox 16µM, KB-3-1 cytotox inconclusive, ELG1 DNA repair inconclusive
O=C(Cc1c(F)cccc1Cl)NNC(=O)c1ccncc1	MCF10A rerep inconclusive
CCOC(=O)c1c(NC(=O)c2ccccc2N(C)S(=O)(=O)c2ccccc2)sc2c1CCCC2	KB-V1 cytotox 5.8µM, SW480 rerep 5.2µM, KB-3-1 cytotox 2.9µM, MCF10A rerep inconclusive, ELG1 DNA repair inconclusive
CSc1ccc(C2C(C#N)=C(N)Oc3cc4c(cc32)OCO4)cc1 (stereo unspecified)	KB-V1 cytotox 4.6µM, SW480 rerep inconclusive, MCF10A rerep inconclusive (no result: ELG1 DNA repair)
CC(=O)Nc1ccc(SCC(=O)Nc2cc(C)on2)cc1	none
Cc1cccc(OCC(=O)Nc2nc3ccc([N+](=O)[O-])cc3s2)c1	none
CN(C)/C=N/c1ncc(C(=O)c2ccc(-c3ccccc3)cc2)s1	KB-V1 cytotox 11.6µM, MCF10A rerep 9.2µM, ELG1 DNA repair inconclusive
Cc1ccc(-n2ncc3c(N4CCN(CCO)CC4)ncnc32)cc1Cl	none (no result: SW480 rerep, MCF10A rerep, ELG1 DNA repair)
C=CCN1C(=O)/C(=C2/Sc3ccc(OC)cc3N2C)SC1=NCc1ccccc1	KB-V1 cytotox inconclusive
Nc1nc(NCc2ccc(Cl)c(Cl)c2)c2[nH]cnc2n1	none (no result: SW480 rerep, MCF10A rerep, ELG1 DNA repair)
COc1ccc(-c2csc(N(CCc3ccccc3)C(=O)COc3ccccc3)n2)cc1	KB-V1 cytotox 16.4µM
